In all, about 2,400 compounds went through this assay and about 750 (31%) were called active. Some of the results follow. Values without a mark were called inactive.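 How the source made its calls: active means median signal gain over dofetilide-blocked control wells reaching their mean plus 3 SD, so readout 1 at least 0; inactive means the rest.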
molecular target: Voltage-gated inwardly rectifying potassium channel KCNH2 (Homo sapiens) (UniProt Q12809); assay: modulators restoring hERG flux under dofetilide – cell-based, thallium flux, duplicate retest, dofetilide IC70, confirmation (AID 1835); conditions: hERG cell line, FluxOR thallium flux, dofetilide-blocked; at 10 µM; stronger effect = higher value
Sequence (Q12809 whole entry, looked up): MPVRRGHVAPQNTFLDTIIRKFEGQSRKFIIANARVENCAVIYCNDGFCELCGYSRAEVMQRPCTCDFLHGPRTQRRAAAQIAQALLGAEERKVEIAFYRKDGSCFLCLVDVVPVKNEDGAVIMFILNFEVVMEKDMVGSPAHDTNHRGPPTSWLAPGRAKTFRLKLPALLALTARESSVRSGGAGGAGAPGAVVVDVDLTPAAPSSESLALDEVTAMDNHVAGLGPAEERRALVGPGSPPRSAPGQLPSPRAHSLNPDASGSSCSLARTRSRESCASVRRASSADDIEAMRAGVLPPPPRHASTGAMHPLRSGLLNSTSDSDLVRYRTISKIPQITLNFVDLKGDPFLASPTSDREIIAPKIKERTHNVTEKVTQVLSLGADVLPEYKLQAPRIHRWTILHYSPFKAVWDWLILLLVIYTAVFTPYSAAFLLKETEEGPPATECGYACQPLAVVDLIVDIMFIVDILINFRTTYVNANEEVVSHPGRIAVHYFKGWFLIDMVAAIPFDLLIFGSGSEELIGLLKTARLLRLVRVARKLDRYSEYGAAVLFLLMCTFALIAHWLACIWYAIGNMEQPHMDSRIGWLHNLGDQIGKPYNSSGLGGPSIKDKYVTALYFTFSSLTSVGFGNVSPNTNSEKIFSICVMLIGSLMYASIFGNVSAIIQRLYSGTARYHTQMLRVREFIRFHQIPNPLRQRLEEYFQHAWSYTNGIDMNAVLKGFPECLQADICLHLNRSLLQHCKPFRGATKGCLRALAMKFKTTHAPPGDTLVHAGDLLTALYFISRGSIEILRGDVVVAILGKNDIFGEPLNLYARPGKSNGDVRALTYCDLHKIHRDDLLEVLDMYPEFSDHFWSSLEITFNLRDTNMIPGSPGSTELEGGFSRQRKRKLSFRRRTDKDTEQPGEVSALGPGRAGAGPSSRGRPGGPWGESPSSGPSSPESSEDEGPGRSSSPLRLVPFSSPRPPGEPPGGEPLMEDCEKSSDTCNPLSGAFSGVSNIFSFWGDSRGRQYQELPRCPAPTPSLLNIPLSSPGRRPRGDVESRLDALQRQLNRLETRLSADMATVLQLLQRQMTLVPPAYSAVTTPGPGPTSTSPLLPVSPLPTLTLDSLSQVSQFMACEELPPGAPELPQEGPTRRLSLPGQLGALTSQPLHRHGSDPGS

| Structure (SMILES) | activity increase over dofetilide control, less the hit threshold |
| --- | --- |
| Cc1cc(C(=O)Nc2cccc3ccccc23)c(C)o1 | -12% |
| COc1ccc(Cl)cc1N(C)C(=O)CCNC(=O)Cn1cnc2ccccc2c1=O | -11% |
| Cc1cc(C)cc(-n2nnc(C(=O)NCc3ccc4c(c3)OCO4)c2N)c1 | -19% |
| C=CCn1c(SCC(=O)NCC2CCCO2)nnc1-c1ccccc1 (centres undefined) | -1% |
| O=C(O)CC1S/C(=N/N=C/c2ccc(-c3ccccc3[N+](=O)[O-])o2)NC1=O (centres undefined) | -22% |
| CCCCNC(=S)N/N=C/C1=CCC2CC1C2(C)C (centres undefined) | -22% |
| Cc1ccc(CNC(=O)CN2C(C)CCCC2C)cc1 (centres undefined) | -7% |
| O=C(NC(=S)Nc1nc2c(s1)CSc1ccccc1-2)c1ccccc1 | 21% (active) |
| CC1=CN2C(=N)/C(=C/c3ccc(Sc4ccc(Cl)cc4)o3)C(=O)N=C2S1 | -2% |
| Cc1ccc(C)c(NC(=S)c2nc3ccccc3s2)c1 | -10% |
| COc1ccc(S(=O)(=O)N2CCCC(C(=O)Nc3ccc(OC)c(OC)c3)C2)cc1 (centres undefined) | -22% |
| N=C1S/C(=C\c2ccc(-c3cccc(Cl)c3)o2)C(=O)N1c1nccs1 | 50% (active) |
| Cc1cc2[nH]c(=O)c(=O)[nH]c2cc1S(=O)(=O)N1CCN(c2cccc(C)c2C)CC1 | -5% |
| CC(=O)N1C(=O)/C(=C2\SC(=S)N(NC(=O)c3ccc(O)cc3)C2=O)c2ccccc21 | -3% |
| COCCn1c(SCC(=O)Nc2cc(C)cc(C)c2)nc2ccccc2c1=O | -9% |
| C=CCSc1nc2sc3c(c2c(=O)n1CC)CCc1ccccc1-3 | -4% |
| C/C(=N\NC(=O)CSc1nc2ccccc2o1)c1ccc(O)cc1 | -15% |
| C/C(=N\Nc1nc2ccccc2s1)c1cccs1 | -8% |
| CSc1nc(-c2ccccc2)[nH]c(=S)c1C(C)=O | 61% (active) |
| O=c1c2ccccc2[nH]c(=S)n1C1CCCCC1 | 2% (active) |
| CC(C)Oc1ccccc1C1(c2ccccc2)NC(=O)NC1=O (centres undefined) | -16% |
| CCCn1c(SC(C)C(=O)N2CCOCC2)nc2ccc(Br)cc2c1=O (centres undefined) | -11% |

| Structure (SMILES) | activity increase over dofetilide control, less the hit threshold |
| --- | --- |
| COc1ccc(C(=O)CC(=O)C(=O)Nc2ccccc2Cl)cc1 | 31% (active) |
| Cc1ccc(NC(=O)c2cc(-c3ccc4c(c3)OCO4)on2)cc1 | -6% |
| Cc1ccc(CNC(=O)CCc2ccc(S(=O)(=O)NCC(C)C)cc2)cc1 | -8% |
| Cc1ccc(O)c(Sc2cc(C)ccc2O)c1 | -34% |
| CCCOc1ccc(-c2c(C(=O)N/N=C/c3ccccc3OCC)nnn2-c2nonc2N)cc1 | -7% |
| CC/C(=N\NC(=O)c1nnn(-c2nonc2N)c1-c1cccs1)c1ccccc1 | -4% |
| CC1(C)CC2CC(C)(CN2C(=S)NC(=O)c2ccccc2Cl)C1 (centres undefined) | 28% (active) |
| Cc1cc(OCc2ccc(C(=O)Nc3ccc(C(=O)O)cc3)o2)ccc1Cl | -22% |
| Cc1oc2ccc(OCc3ccc(Cl)cc3)cc2c1C(=O)O | -7% |
| Cn1cc(/C=C2\SC(=O)NC2=S)c2ccccc21 | -24% |
| C=CCN(c1ccc(C(=O)NC(C)C)cc1)S(C)(=O)=O | -10% |
| O=C(O)CCCn1cc(NC(=O)COc2ccc(F)cc2)cn1 | -17% |
| COc1nnc(-c2ccc(C)c(S(=O)(=O)NC(C)(C)CO)c2)c2ccccc12 | -17% |
| CN(Cc1ccccc1)C(=O)CCc1ccccc1 | 12% (active) |
| CC(C)OC(=O)c1c(NS(=O)(=O)c2ccccc2)sc2c1CCCC2 | 37% (active) |
| Cc1ccc(Cn2c(=S)[nH]c3ccccc3c2=O)cc1 | 3% (active) |
| CC(Oc1ccc(Cl)cc1Cl)C(=O)Nc1cccnc1 (centres undefined) | -23% |
| CC(C)(C)c1ccccc1NC(=S)NC1CCCC1 | -7% |
| CN(C)c1oc(-c2ccccc2[N+](=O)[O-])nc1C#N | -15% |
| Cn1c(=O)c(-c2cc(=O)[nH][nH]2)c(O)c2ccccc21 | 2% (active) |
| CCCCNC(=O)COC(=O)c1ccc(NC(C)=O)cc1 | -18% |
| O=C(N=Nc1c(O)[nH]c2ccc([N+](=O)[O-])cc12)c1cc(-c2ccccc2Cl)nc2ccccc12 | 97% (active) |

| Structure (SMILES) | activity increase over dofetilide control, less the hit threshold |
| --- | --- |
| COc1ccc(N2CCN(S(=O)(=O)c3ccc(Br)s3)CC2)cc1 | -14% |
| COc1ccc(C2N=C(c3ccccc3)C(C)(C)N2O)cc1 (centres undefined) | -16% |
| O=c1oc2ccccc2c(Cl)c1CN1CCCCC1 | 2% (active) |
| O=C(COC(=O)c1cc(NS(=O)(=O)c2cccs2)ccc1O)Nc1cc(Cl)ccc1Cl | -4% |
| CC(NC(=O)COC(=O)C1CCC1)c1ccccc1 (centres undefined) | -6% |
| O=c1c(O)c(-c2cccs2)oc2ccc(Cl)cc12 | 92% (active) |
| O=C(O)Cc1sc(-c2ccc(Cl)cc2)nc1-c1ccccc1 | -10% |
| Cc1nc(-c2cc(C#N)c(Sc3ccc(Cl)cc3Cl)nc2C)cs1 | -4% |
| COc1ccc(C(=O)N(CN2CCCC2=O)c2ccc(C)cc2)cc1 | -1% |
| COc1cc(C(=O)NCCNc2nc3cc(C)ccc3cc2C#N)cc(OC)c1OC | -2% |
| C/C(=N\NC(=O)c1cc2ccccc2cc1O)c1ccc(C)o1 | 50% (active) |
| CCOC(=O)c1c(-c2ccc(C)o2)csc1NC(=S)NC(=O)N(C)C | 21% (active) |
| CC(C)(C)OC(=O)NCCCC(CCCNC(=O)OC(C)(C)C)C(=O)O | -22% |
| CCC(C)n1c(=S)[nH]c2ccccc2c1=O (centres undefined) | 14% (active) |
| Cc1[nH]cnc1CSCCN | -2% |
| Cc1nc(NC(=S)NC(=O)COc2ccc(Cl)cc2)ccc1Br | 0% |
| COc1cc(/C=N/n2cnc3scc(-c4cccs4)c3c2=O)cc(OC)c1OC | -5% |
| COc1ccc(C(=O)CC(=O)C(=O)Nc2ccccc2OC)cc1 | 2% (active) |
| CCn1c(SCC(N)=O)nc2sc3c(c2c1=O)CCCC3 | 3% (active) |
| COc1ccc(C)cc1S(=O)(=O)NC1CCCCC1 | -5% |

From PubChem BioAssay AID1835 (Johns Hopkins Ion Channel Center, 2009)
